From PubChem BioAssay AID488890 (Southern Research Specialized Biocontainment Screening …, 2010)
About 1,300 (0.41%) of roughly 320,000 compounds were called active. About 3% were inconclusive and are not listed. How the calls were made is not given here. These entries were drawn from the full list. Measured potencies and affinities stand elsewhere.

test: growth inhibition of non-replicating M. tuberculosis (AID 488890); conditions: Mycobacterium tuberculosis non-replicating, at 25 µM, stronger effect = higher value;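 further: plate controls were DMSO cells for no effect and high antibiotic wells for full effect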

| Compound | inhibition |
| --- | --- |
| COc1cccc(-c2nnc(-c3ccco3)o2)c1 | 65.8% |
| Cc1ccccc1Oc1ncnc(N)c1[N+](=O)[O-] | 6.54% |
| Cc1cccc(Oc2ncnc(N)c2[N+](=O)[O-])c1C | 29.9% |
| Cc1ccccc1C(=O)NCC(=O)OCCCOC(=O)CNC(=O)c1ccccc1C | -9.69% |
| O=C1CN(C(=O)CNCc2ccccc2Cl)c2ccccc2N1 | 9.45% |
| Cc1ccc(-c2cc(-c3ccc(F)cc3)n[nH]2)c(O)c1 | -3.72% |
| CN(C)CCOC(=O)/C(=C/c1cn(C)c2ccccc12)NC(=O)c1ccccc1 | -4.57% |
| Cc1ccc(S(=O)(=O)CCC(=O)OCC(=O)c2ccc(C)c(C)c2)cc1 | 73.6% |
| Cc1ccc(C(=O)CCS(=O)(=O)c2ccc(F)cc2)cc1 | 69.2% |
| Cc1ccc(C)c(OCc2nnc(NC(=O)c3ccc4c(c3)OCO4)s2)c1 | 6.85% |
| O=C1NC2(CCC3(CC2)OCCO3)NN1c1ccccc1 | 14.8% |
| O=C1NC2(CCCCC2)NN1c1ccccc1 | 18.6% |
| O=C(O)Cc1ccc(Oc2ncc(C(F)(F)F)cc2Cl)cc1 | -16.8% |
| O=C(CCCc1nc(-c2ccccc2)no1)Nc1cccnc1 | 34.2% |
| Cc1cccc(-c2noc(CCCC(=O)Nc3cccnc3)n2)c1 | 32.7% |
| O=[N+]([O-])c1ccc2ncnc(Nc3ccc4c(c3)OCCO4)c2c1 | 21.4% |
| Cc1c(C(=O)OCc2ccc(F)cc2)sc2nc3n(c(=O)c12)CCC3 | 29.2% |
| CCOC(=O)c1sc2nc3n(c(=O)c2c1C)CCC3 | 1.86% |
| COc1ccc(N2CCN(c3ccc(N)cc3C#N)CC2)cc1 | -1.74% |
| N#Cc1cc(N)ccc1Sc1ccccc1 | 9.77% |
| CS(=O)(=O)N(CC(=O)NCCC1=CCCCC1)c1ccc2c(c1)OCO2 | -1.16% |
| COc1ccc(-c2cc(C(=O)NCCN3CCOCC3)no2)cc1OC | -10.1% |
| Cc1ccc2sc(N3CCN(C(=O)c4ccc([N+](=O)[O-])o4)CC3)nc2c1C | 68.9% |

| Compound | inhibition |
| --- | --- |
| Cc1ccc(C)c2sc(N3CCN(C(=O)c4ccc([N+](=O)[O-])o4)CC3)nc12 | 77.8% |
| O=C(c1ccccc1)N1CCN(c2nc3ccc([N+](=O)[O-])cc3s2)CC1 | 24.5% |
| CCCCC(=O)N1CCN(c2nc3ccc(F)cc3s2)CC1 | 50.8% |
| Cc1ccc(OCCC(=O)OCC(=O)NCc2ccccc2)cc1 | 30.8% |
| CC1(C(=O)CSc2ncn[nH]2)CCC(=O)O1 (stereo not drawn) | -3.75% |
| O=C(NC1CC1)c1cc2ccccc2o1 | 6.17% |
| O=C(NC1CCCCC1)c1cc2ccccc2cc1O | 30.4% |
| CCn1cc(C(=O)NC(C)C2CC3CCC2C3)cn1 (stereo not drawn) | 78.4% |
| CC(NC(=O)Cn1cnnn1)C12CC3CC(CC(C3)C1)C2 (stereo not drawn) | 2.51% |
| Cc1ccc(C2NC(=O)c3ccccc3O2)cc1 (stereo not drawn) | 9.75% |
| COc1ccc(NS(=O)(=O)c2ccc(N3CCCCC3)c(NC(=O)C(C)NC(N)=O)c2)cc1 (stereo not drawn) | 17.6% |
| CC/C(=N\NS(=O)(=O)c1ccc(C)cc1)c1ccco1 | -13.4% |
| COc1ccccc1OCCCCN1CCCCC1 | 7.51% |
| COc1ccccc1OCCOCCN1CCCC1 | -3.17% |
| COc1ccc(CC(=O)NC(C)(C)C)cc1S(=O)(=O)N1CCOCC1 | -3.56% |
| COc1cc2c(cc1OC)CN(C(=O)c1ccc(OC)c([N+](=O)[O-])c1)CC2 | 2.12% |
| O=C(c1ccccc1)N1CCN(C(=O)c2cc3ccccc3o2)CC1 | -6.53% |
| O=C(c1ccccc1[N+](=O)[O-])N1CCc2ccccc2C1 | -4.71% |
| O=C(c1ccc([N+](=O)[O-])o1)N1CCOCC1 | 15.5% |
| COc1cc2c(cc1OC)CN(C(=O)c1ccc(Br)o1)CC2 | -1.97% |
| O=C(c1ccc([N+](=O)[O-])cc1)N1CCc2ccccc2C1 | 39.6% |
| CC(=O)N1CCN(C(=O)c2cc3ccccc3o2)CC1 | 2.82% |
| O=C(c1ccc([N+](=O)[O-])o1)N1CCCCCC1 | 56.6% |

| Compound | inhibition |
| --- | --- |
| O=C(COC(=O)c1cncc(Br)c1)NCC1CCCO1 (stereo not drawn) | 4.18% |
| N#Cc1ccc(S(=O)(=O)N2CCC(C(=O)Nc3cccc(C(=O)NC4CC4)c3)CC2)cc1 | 4.79% |
| COC(=O)C1=C(C)N(C(C)C)C(=O)C1(NC(=O)C1CCCCC1)C(F)(F)F (stereo not drawn) | 7.64% |
| CCOc1ccc(C(NC(=O)CC)c2c(O)ccc3ccccc23)cc1 (stereo not drawn) | 22.7% |
| COc1ccc(N2CCOCC2)c(NC(=O)c2cccs2)c1 | -2.48% |
| CN1C[C@H](C(=O)NC2(C)OC3(O)[C@@H]4CCCN4C(=O)[C@H](Cc4ccccc4)N3C2=O)CC2c3cccc4[nH]cc(c34)C[C@H]21 (stereo partly drawn) | 12.4% |
| CC1CCC(NC(=O)C2CC(O)CN2S(=O)(=O)c2ccc([N+](=O)[O-])cc2)CC1 (stereo not drawn) | 11.1% |
| O=C(Nc1ccccc1N1CCOCC1)c1ccc2ccccc2n1 | 32.1% |
| CSCCC(NC(=O)c1ccco1)C(=O)N1CCC(C(N)=O)CC1 (stereo not drawn) | -11.5% |
| COc1ccc(NC(=O)CN(C)C(=O)c2ccc3ccccc3n2)cc1 | -6.38% |
| O=C(Nc1cc(Cl)ncn1)c1ccccc1 | 5.29% |
| CCN(CC(=O)Nc1cccc(OC)c1)CC(=O)Nc1ccc(C)cc1Cl | 13.4% |
| O=C(Nc1ccc(Cl)cc1)C1CCCCN1S(=O)(=O)c1ccccc1 (stereo not drawn) | 10.3% |
| Cc1cc(C)c(C)c(OCC(=O)O/N=C(\N)c2ccccn2)c1 | 13% |
| CCOC(=O)c1cccc(-n2cccc2/C=C2\NC(=O)N(CC(=O)O)C2=O)c1 | -4.64% |
| CC(NC(=O)C1CCC(CNS(=O)(=O)c2ccccc2)CC1)c1ccc2c(c1)OCCO2 (stereo not drawn) | 0.52% |
| CC(=O)Nc1ccccc1Sc1ccccc1 | -2.8% |
| N#CCC(CNc1ncc(C(F)(F)F)cc1Cl)OC(=O)c1ccc(Cl)cc1 (stereo not drawn) | 27% |
| CC(C)(C)N(Cc1ccccc1)C(=O)COC(=O)c1ccc([N+](=O)[O-])o1 | 4% |
| CN(Cc1ccccc1)C(=O)c1ccco1 | 14.6% |
| Cc1cc(NC(=O)CSc2nncn2N)no1 | -18% |
| COCc1cc(=O)[nH]c(Nc2nc3ccc(C)cc3o2)n1 | -3.8% |
| COC(=O)Cc1cc(=O)[nH]c(Nc2nc3ccccc3o2)n1 | 69% |

| Compound | inhibition |
| --- | --- |
| COc1cc(C(=O)NCCCNc2nc3c(C)cc(C)cc3cc2C#N)cc(OC)c1OC | 40.9% |
| Cc1[nH]n(-c2ccccc2)c(=O)c1N=Nc1ccc(Cl)cc1 | 22% |
| Cc1[nH]n(-c2ccccc2)c(=O)c1N=Nc1cccc(Cl)c1 | 1.75% |
| COc1ccccc1C(=O)COC(=O)c1ccccc1O | 26.5% |
| COc1ccc(OC)c(C(=O)COC(=O)c2ccccc2O)c1 | 51.8% |
| COc1ccc(/C=N/NC(=O)c2c(Br)cnn2C)c2ccccc12 | 8.73% |
| Cc1cccc(CCNC(=O)Cn2ncc3c([nH]c4ccccc43)c2=O)c1 | 3.21% |
| COc1ccc(NC(=O)CNC(=O)C23CC4CC(CC(C4)C2)C3)c(OC)c1 | 7.13% |
| COc1ccc(C(=O)NNC(=O)C23CC4CC(CC(C4)C2)C3)c(OC)c1 | 1.7% |
| Cc1cc(C)c2sc(N(CCCN(C)C)C(=O)CN3C(=O)c4ccccc4C3=O)nc2c1 | 16.6% |
| COc1cccc(NC(=O)C2C3C=CC(O3)C2C(=O)NCc2cccnc2)c1 (stereo not drawn) | 7.86% |
| Cc1nc2ccc(NC(=O)c3ccc([N+](=O)[O-])cc3)cc2s1 | 41.2% |
| Cc1nc2ccc(NC(=O)c3ccc(Cl)c([N+](=O)[O-])c3)cc2s1 | -1.87% |
| COc1cc(-c2c(C#N)c(N)nc3c2c(C)nn3-c2ccc(C)c(C)c2)cc(OC)c1OC | 20.3% |
| Cc1ccccc1Nc1c([N+](=O)[O-])cncc1[N+](=O)[O-] | 76% |
| COc1ccccc1Nc1c([N+](=O)[O-])cncc1[N+](=O)[O-] | 55.7% |
| CCN(CC(=O)NCc1ccc(F)cc1)C(=O)c1ccc2c(c1)OCO2 | -2% |
| COc1ccc(C(=O)N2CCN(C)C(=O)[C@@H]2C)cc1OC1CCN(C(C)C)CC1 | -16.1% |
| Oc1ccc(C=NC2CCCCC2)c(O)c1 | -6.4% |
| CCn1c(O)c(C=NC2CCCC2)sc1=S | -4.02% |
| COCCOC(=O)c1c(C)oc2ccc(OC(=O)c3c(OC)cccc3OC)cc12 | 0.6% |
| CCOC(=O)Oc1ccc2oc(C)c(C(=O)OCCOC)c2c1 | 61.6% |
| CC(Oc1cc(Cl)ccc1Cl)C(=O)N/N=C\c1ccnn1C (stereo not drawn) | 10.1% |

| Compound | inhibition |
| --- | --- |
| CC1CCC(C(C)C)C(OC(=O)C[n+]2cc(-c3ccc(Cl)cc3)n3c2CCC3)C1 (stereo not drawn) | 49.4% |
| O=C(C[n+]1cc(-c2ccc(Cl)cc2)n2c1CCCCC2)c1ccccc1 | -12.8% |
| O=C(O)CSc1nnc(-c2ccccc2)o1 | -5.91% |
| Cn1c(SC2=CS(=O)(=O)c3ccccc32)nc2ccccc21 | 58% |
| CSc1nnc(-c2ccccc2)o1 | 17.4% |
| Cc1cc(C)nc(SC2=CS(=O)(=O)c3ccccc32)n1 | -0.38% |
| CC(C)c1ccc(N(C(=O)c2snc(C(N)=O)c2N)C(C(=O)NC2CCCC2)c2ccncc2)cc1 (stereo not drawn) | 15.7% |
| COc1ccccc1-c1cc(C(F)(F)F)nc(NCc2cccs2)n1 | 13.2% |
| Cc1ccc(C(=O)N/C(=C\c2cn(C)c3ccccc23)C(=O)OCCN(C)C)cc1 | 1.18% |
| CCOC(=O)C1CCN(C(=O)C(C)Oc2ccc(C(=O)c3ccccc3)cc2)CC1 (stereo not drawn) | 28.6% |
| COc1cc(-c2ccc3oc(-c4ccsc4)cc(=O)c3c2)cc(OC)c1OC | 72.1% |
| Cc1ncc([N+](=O)[O-])n1CC(=O)Nc1ccc(F)cc1F | -8.21% |
| CN(Cc1ccccc1)C(=O)Nc1ccc(Cl)cc1 | 48.8% |
| O=C1N=c2ccccc2=C1c1sc(=S)n(Cc2ccccc2Cl)c1O | -18.1% |
| CCOC(=O)c1ccc(-n2nc(C)cc2C)cc1 | 13.4% |
| Cc1cc(C)n(-c2ccc(C(=O)OC(C)C)cc2)n1 | 5.09% |
| CCOc1cc2c(cc1OCC)-n1cccc1C(c1ccccc1F)NC2 (stereo not drawn) | 19.4% |
| CS(=O)(=O)Cc1ccc(C(=O)N2CCCC2c2cccs2)cc1 (stereo not drawn) | 0.57% |
| O=C(NC1CCCc2c1cnn2-c1cc(F)cc(F)c1)c1ccccn1 (stereo not drawn) | 25.6% |
| O=C(NC1CCCc2c1cnn2-c1cc(F)cc(F)c1)c1ccncc1 (stereo not drawn) | 4.39% |
| CC(C)(C)OC(=O)NCCc1n[nH]c(=S)o1 | -4.45% |
